According to PubChem BioAssay (NCI):
Compounds without any hit were thinned out: in the full panel of roughly 79,000, 15% have a hit. A number with no mark means an inactive call. Cut-off read from the data, not from the text of the source: active = growth inhibition above about 70%; inactive = the rest.

Assay: NCI Yeast Anticancer Drug Screen. Data for the sgs1 mgt1 strain (AID 161);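 note: 0% = growth of cultures given vehicle only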
Settings: S. cerevisiae sgs1 mgt1 strain, at 50.0 µM, active compounds read high
How it was run: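 Test agents were incubated with a DNA-repair-mutant yeast strain. Growth was then read and compared against vehicle-treated controls.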

| SMILES | growth inhibition |
| --- | --- |
| CC1COC(C(C)C)(C(C)C)O1 (stereo not drawn) | -4.2% |
| CCc1cccc(CC)c1NC(=O)c1ccccc1Br | 15.7% |
| Nc1cccc2c(O)cc(S(=O)(=O)O)cc12 | 7.6% |
| CC(C)(C)c1ccnc(C(O)(C(F)(F)F)C(F)(F)F)c1 | -12.2% |
| CCCCCCCCCCCCCCCCCC(=O)N/N=C/c1ccc(Cl)cc1 | -11.6% |
| Cc1[nH]c2cc([N+](=O)[O-])ccc2c1C | -10.1% |
| COc1cc(NC(C)=O)c2nccnc2c1 | 0.1% |
| CCOC(=O)C1=CC(C)(C(=O)OCC)Nc2c(nc(N)[nH]c2=O)N1 (stereo not drawn) | -8.35% |
| CC(=O)c1cccc(NC(=O)c2cccc(Cl)c2)c1 | 24.5% |
| Cc1cc2c(c3c1C(=O)CC3)CCCC2(C)C | 2.75% |
| CCCC(=O)OC(C)COc1ccccc1 (stereo not drawn) | 21.3% |
| CN(C)c1ccc(C2(c3ccc(N(C)C)cc3)NNC(=O)c3ccccc32)cc1 | 9.35% |
| O=C(Nc1cccc([N+](=O)[O-])c1)C(=O)C(C(=O)c1ccccc1F)C1OC(=O)C2C=CC=CC21 (stereo not drawn) | 16.1% |
| NNC(=O)c1nc[nH]c1C(=O)NN | 21.5% |
| Cc1ccc(S(=O)(=O)Oc2ccc(N(CC(=O)O)S(=O)(=O)c3ccc(C)cc3)cc2)cc1 | 29.4% |
| CCCCCNC(=O)CCC | 25.6% |
| CC(=Nc1cccc2ccccc12)c1c(O)cc(C)oc1=O | 15.2% |
| CN(C)CCOc1ccccn1 | -5.35% |
